Data as given in publication PMC4336329 (PLoS ONE, 2015).
Hit rate of the full screen: of about 310,000 compounds, about 14,000 (4.5%) showed an effect of 50% or more. Effects have a minus sign here. Many of the other results were omitted from the sample, so strong results are more common in it than they were.

What follows are molecules tested against human ether-à-go-go-related gene (hERG) potassium channel (human, UniProt Q12809) (assay: primary screen, population patch clamp on CHO cells stably expressing hERG; higher = less effect of the substance).
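Also: peak tail current of the secondary pulse compared with the same well before compound.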

Sequence of human ether-à-go-go-related gene (hERG) potassium channel (Q12809 whole entry, looked up): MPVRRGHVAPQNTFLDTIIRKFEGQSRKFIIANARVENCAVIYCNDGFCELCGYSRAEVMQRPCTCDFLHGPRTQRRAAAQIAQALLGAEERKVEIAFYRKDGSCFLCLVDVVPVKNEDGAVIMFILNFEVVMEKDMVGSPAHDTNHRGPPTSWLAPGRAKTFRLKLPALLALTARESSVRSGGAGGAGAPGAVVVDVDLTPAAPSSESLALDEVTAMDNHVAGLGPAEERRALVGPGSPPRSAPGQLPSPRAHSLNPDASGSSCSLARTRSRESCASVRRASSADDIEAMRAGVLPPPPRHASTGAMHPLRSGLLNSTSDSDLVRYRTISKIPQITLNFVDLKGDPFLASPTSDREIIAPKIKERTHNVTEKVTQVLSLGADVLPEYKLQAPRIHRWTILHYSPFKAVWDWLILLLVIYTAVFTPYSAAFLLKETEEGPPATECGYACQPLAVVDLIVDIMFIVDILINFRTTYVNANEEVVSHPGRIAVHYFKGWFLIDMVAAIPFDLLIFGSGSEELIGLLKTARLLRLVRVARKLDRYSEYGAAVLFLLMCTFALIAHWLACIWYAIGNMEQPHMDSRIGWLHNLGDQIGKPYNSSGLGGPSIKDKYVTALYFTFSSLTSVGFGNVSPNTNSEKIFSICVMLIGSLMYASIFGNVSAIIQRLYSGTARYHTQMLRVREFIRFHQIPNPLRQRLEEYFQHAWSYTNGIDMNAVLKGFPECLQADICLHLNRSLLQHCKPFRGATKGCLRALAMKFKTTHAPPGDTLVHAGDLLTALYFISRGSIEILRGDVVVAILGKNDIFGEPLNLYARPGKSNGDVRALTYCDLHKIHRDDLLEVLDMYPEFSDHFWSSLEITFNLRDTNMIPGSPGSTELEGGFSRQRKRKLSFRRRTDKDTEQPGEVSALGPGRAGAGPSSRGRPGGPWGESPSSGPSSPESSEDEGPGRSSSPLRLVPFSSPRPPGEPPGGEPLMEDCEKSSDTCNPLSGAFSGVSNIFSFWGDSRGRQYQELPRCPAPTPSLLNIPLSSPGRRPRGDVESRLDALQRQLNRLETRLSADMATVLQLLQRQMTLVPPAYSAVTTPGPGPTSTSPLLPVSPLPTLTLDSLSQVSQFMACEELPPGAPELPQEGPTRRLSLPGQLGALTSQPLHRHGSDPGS

SMILES | hERG current change (%, negative = inhibition) at 10uM
Cc1ccccc1N1CCN(C2CCCN(C(=O)CCc3c(C)noc3C)C2)CC1 (stereo not shown) | -46.3%
CCCC(=O)Nc1cc(C(=O)N2CCC3(CC2)OCCO3)ccc1S(=O)(=O)c1ccc(C)cc1 | -14%
CCOc1ccccc1C1CC(=O)NC(SCC(=O)Nc2nccs2)=C1C#N (stereo not shown) | -0.586%
CCC(C)NC(=O)[C@H]1N2C(=O)c3ccccc3C2SC1(C)C (stereo partly shown) | 12.8%
Nc1ccc(C(=O)N2CCN(S(=O)(=O)/C=C/c3ccccc3)CC2)cc1[N+](=O)[O-] | -43.9%
CCOC(=O)N1CCC(Nc2c(NCCN3CCN(c4cccc(Cl)c4)CC3)c(=O)c2=O)CC1 | -0.879%
COc1ccc(NC(=O)CN2CCN(S(=O)(=O)c3ccc(C(C)C)cc3)CC2)cc1OC | -66.5%
CCOCC(=O)Nc1c(C(=O)OCC)oc2ccccc12 | -11.1%
CC(C)CCNC(=O)C1CCN(Cc2cccc(OCc3ccccc3)c2)CC1.O=C(O)C(=O)O | -50.8%
CCn1c(=O)c2ccccc2n(Cc2ccc([N+](=O)[O-])cc2)c1=O | -77%
COCCCNC(=O)c1ccc(OC)c(OC2CCN(C(C)C)CC2)c1 | 10.3%
COCCNS(=O)(=O)c1ccc(Cl)c(C(=O)NC2CCN(Cc3ccccc3)CC2)c1 | -1.21%
COCC(=O)N1CCCC(C(=O)c2ccc(Oc3ccccc3)cc2)C1 (stereo not shown) | -34.1%
CCCCN(c1ccccc1)S(=O)(=O)c1cccc(C(=O)O)c1 | 5.27%
Cc1cc(C)c2cc(CN(CCN(C)C)C(=O)Nc3ccccc3Cl)c(=O)[nH]c2c1 | -55.3%
CNc1oc(-c2cccs2)nc1S(=O)(=O)c1ccccc1 | -18.7%
CCN1CC(CN(C)Cc2cn(-c3ccc(C)cc3)nc2-c2cccc(C)c2)CC1=O (stereo not shown) | -60.5%
Cc1ccc2c(c1)cc(CN(Cc1ccco1)C(=O)N1CCOCC1)c1nnnn12 | -14.7%
Cc1nn(C)c(Oc2ccc(Cl)cc2)c1C(=O)O | 12.8%
Cc1oc(-c2cccs2)nc1CN1CCN(CCC(C)C)C(CCO)C1 (stereo not shown) | -27.6%

SMILES | hERG current change (%, negative = inhibition) at 10uM
Cc1nonc1OCC(C)(COc1nonc1C)NC(=O)c1ccccc1 | -6.59%
CCn1c(CNC(=O)c2cccs2)n[nH]c1=S | 3.27%
COc1ccc(C2=NN(CCC(=O)NCc3ccc4c(c3)OCO4)C(=O)CC2)cc1 | -18.8%
CN1CCN(C(=O)c2cc3c(=O)n4ccccc4nc3s2)CC1 | -2.57%
CC(=O)C(C)Oc1ccc2c3c(c(=O)oc2c1)CCCC3 (stereo not shown) | -12.8%
COCCCn1c(C(=O)N2CC(C)OC(C)C2)cc2c(=O)n3ccccc3nc21 (stereo not shown) | -9.36%
CN1CCC(NC(=O)c2cc(-c3cccc(Br)c3)nc3ccccc23)CC1 | -69.7%
Cc1c(N=C/C=C/c2ccccc2)c(=O)n(-c2ccccc2)n1C | 11.1%
CCOc1ccccc1C(C(=O)NCCOC)N(CCOC)C(=O)Cn1nnc2ccccc21 (stereo not shown) | 18.5%
Cc1ccc(/C=N/NC(=O)CSc2nc3nc(C)cc(C)n3n2)cc1 | -19.3%
Cc1nc(Cc2nnc(SCC(=O)N3CCN(c4ccc(F)cc4)CC3)o2)cs1 | -50.9%
COc1ccc(NC(=O)CN2CCN(c3ccccc3)CC2)cc1 | 1.85%
O=c1c(Cl)c(NCc2ccccc2Cl)cnn1C12CC3CC(CC(C3)C1)C2 | -5.06%
S=c1[nH]nc(-c2ccc3ccccc3n2)n1-c1ccc2c(c1)OCCO2 | 17.7%
Cc1ccc(C)c(NC(=O)C(NCC(C)(C)N2CCOCC2)c2ccccc2)c1 (stereo not shown) | -62.6%
COc1ccc(/C=N/NC(=O)c2ccccc2[N+](=O)[O-])cc1CN1CCc2cc(OC)c(OC)cc2C1C (stereo not shown) | -63.9%
CC(C)(C)C(=O)CN1C(=O)NC2(CCCc3ccccc32)C1=O (stereo not shown) | 14%
CCOc1ccc(-c2nc(CN3CCCC(C(=O)N4CCOCC4)C3)c(C)o2)cc1 (stereo not shown) | -26.5%
COc1ccc(-n2c(Cc3cccn3C)nnc2SCC(=O)NCc2ccco2)cc1 | -12.9%
COc1ccc(C(=O)N2CCC(n3nccc3NC(=O)C3CC3)CC2)cc1F | -26.8%

SMILES | hERG current change (%, negative = inhibition) at 10uM
Cc1cc(C(C)(C)C)c(OC(=O)[C@@H]2OC(c3ccccc3)=C[C@H]2c2ccccc2)c(C(C)(C)C)c1 | 7.58%
Brc1ccc(C2Nc3cccc4cccc(c34)N2)s1 | 7.9%
CC(C)Cn1c(SCC(=O)NCc2ccc(Cl)cc2)nnc1-c1cccc(S(=O)(=O)N2CCOCC2)c1 | -52.9%
CCOC(=O)C1CCN(C(=O)c2sc3nc(-c4ccc(F)cc4)cn3c2C)CC1 | -60.5%
O=C(N=C1SC2CS(=O)(=O)CC2N1c1ccc(F)cc1F)C1CC1 (stereo not shown) | 2.47%
COc1ccc(C[C@H]2NC[C@H](O)[C@H]2OC(C)=O)cc1 | 5.98%
O=C(NC(=S)NCc1ccccc1)c1ccc2c(c1)OCO2 | -8.81%
CC(=O)c1ccc(NC(=O)N2CCCC(C(=O)c3ccc4c(c3)OCO4)C2)cc1 (stereo not shown) | -16.4%
CCC(C)c1ccc2oc(-c3ccc(NC(=O)c4ncn[nH]4)cc3)nc2c1 (stereo not shown) | -1.89%
CC(C)=CCN1CCN(Cc2nc(-c3ccc(F)cc3)cs2)CC1CCO (stereo not shown) | -69%
CC(CCc1ccccc1)NC(=O)CN1CCc2ccccc2C1 (stereo not shown) | -22.4%
CC(=O)c1ccc(S(=O)c2ccccc2)cc1 (stereo not shown) | -3.38%
CCOCCCN(C)C1CCN(C(=O)c2oc3ccccc3c2NC(=O)c2ccc(F)cc2)CC1 | -77.5%
Cc1cccc(OCC(=O)N2CCN(Cc3ccncc3)CC2)c1.O=C(O)C(=O)O | 8.94%
CC(=O)c1ccc(N2CCN(CC(=O)N(CC(C)C)c3c(N)n(CC(C)C)c(=O)[nH]c3=O)CC2)cc1 | 10.7%
CCCNC(=O)c1ccc(CNc2c(N3CCC(C(=O)OCC)CC3)c(=O)c2=O)cc1 | 3.8%
Cc1ccc(C(C)NC(=O)C23CC4CC(CC(C4)C2)C3)cc1 (stereo not shown) | 11.4%
COc1ccc(CNC(=O)CN2CCN(S(=O)(=O)c3cccs3)CC2)cc1OC | 1.64%
